LGR2 antag = inhibitors of bursicon-induced LGR2 CRE-luciferase signal, primary screen, cell-based, HEK293, CRE-luciferase reporter, bursicon stimulation. actives 0.35% (n = 380,000). bursicon-stimulated, 4 h. inhibition, % at 9.99 µM. AID 720647, 2013;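 active = drop in luminescence signal, shown as inhibition above about 50% in the replicate tests, limit read from the data, passing the limit was not always enough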;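 note: agonist challenge used bursicon conditioned medium at about half maximal strength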
TROY signal inh = inhibitors of TROY-driven NF-kB signaling, primary screen, Q293 LMP1-TROYcd cells, NF-kB luciferase, uHTS; Q293 LMP1-TROYcd NF-kB luciferase reporter, 4 h; inhibition, % at 10 µM; actives 0.98% (n = 360,000);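 active = compounds whose plate-normalised and pattern-corrected inhibition of the luciferase reporter signal at the single screening dose is 50% or more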
PAX8 inh HTS = inhibitors of PAX8-driven TPO luciferase reporter, primary screen, RMG-I cells, single concentration; SteadyGlo, 24 h; inhibition, % at 12.6 µM; actives 1.2% (n = 360,000); AID 652154, 2013;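 active = mean replicate inhibition at least 60% with every replicate also reaching 60%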;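 note: luciferase light reporting Pax8 driven TPO promoter activity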
EWS-Fli block = EWS/Fli-driven NR0B1 reporter inhibitors, primary screen, A673 cells, NR0B1 luciferase, luminescence, MLPCN library; actives 0.67% (n = 350,000); inhibition, % at 12.6 µM; viability-normalised;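 active = mean inhibition of at least 50% after viability correction, with every replicate also passing that limit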;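 note: firefly luciferase signal divided by Alamar Blue viability fluorescence both relative to DMSO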
TWEAK-Fn14 inh = inhibitors of TWEAK-Fn14 signaling, primary screen, luciferase reporter cells, uHTS; TWEAK-stimulated Fn14 reporter cells, luciferase luminescence, 8 h; AID 1159606, 2016; actives 2% (n = 360,000); inhibition, % at 10 µM; in the data active = inhibition above about 50%
LMP1 NFkB inh = EBV LMP1-driven NF-kappaB luciferase reporter inhibitors, primary screen, cell-based, luminescence, single point | actives 0.69% (n = 350,000) | inhibition, % at 12.5 µM | LMP1-induced NF-kappaB luciferase reporter cells; in the data active = inhibition above about 41%
DNA binding = DNA binders by acridine orange displacement, dose response, counter-screen for EWS/Fli inhibitor project, biochemical, fluorescence polarization, cherry-pick; shares compounds with EWS-Fli block; salmon sperm DNA acridine orange fluorescence polarization; AC35, µM (doses to about 68 µM); actives 2% (n = 640); AID 720586, 2013;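 active = fitted curve reaches a 35% signal fall AC35 below twice the sample's top valid tested dose, actives reach about 48 µM in these data; inactive = the rest, including activity in the rising direction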;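 note: lower polarization ratio signals compound binding to DNA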
Large screens that a line does not name were inactive (follow-up assays come after a bar, where shown). Compounds with a hit are over-represented: about 3.2% of the library has one in this group of screens.

CC(C)(C)c1ccc(Oc2ccc(N)cn2)cc1	EWS-Fli block 71 (no result: LMP1 NFkB inh) | DNA binding inactive
CC1=NN(c2ccc(C)cc2)C(=O)/C1=C\C=C\c1ccccc1	EWS-Fli block 61, TWEAK-Fn14 inh 94 | DNA binding inactive
CN1C(=O)c2cc(NC(=O)c3ccc(Cl)cc3)ccc2OC[C@@H]2O[C@@H](CC(=O)NCc3cccc(F)c3)CC[C@H]21	EWS-Fli block 61 (no result: TROY signal inh, TWEAK-Fn14 inh, LMP1 NFkB inh) | DNA binding inactive
CCOC(=O)N1CCN(C(=O)c2ccc(Cn3c(=S)[nH]c4cc5c(cc4c3=O)OCO5)cc2)CC1	none (no result: LGR2 antag, EWS-Fli block)
COc1ccc(CCCNC(=O)C2Cc3c(-c4ccc5c(c4)OCO5)ccnc3O2)cc1 (configuration not stated)	EWS-Fli block 53 (no result: LMP1 NFkB inh) | DNA binding inactive
CCc1ccc(/C=C2\SC(=S)N(CCCC(=O)NC3=NCCS3)C2=O)cc1	TROY signal inh 77, EWS-Fli block 77, TWEAK-Fn14 inh 92, LMP1 NFkB inh 46 | DNA binding inactive
CC(C)(C)OC(=O)N/N=C/c1cccn1-c1ccc([N+](=O)[O-])cc1	none
CC(C)NC(=O)N(C)C[C@H]1Oc2ccc(NC(=O)Cc3ccccc3)cc2C(=O)N([C@@H](C)CO)C[C@H]1C	none (no result: TROY signal inh, TWEAK-Fn14 inh, LMP1 NFkB inh)
OC[C@H]1[C@@H](c2ccc(C#CC3CCCC3)cc2)[C@@H]2CN(CCC(F)(F)F)CCCCN12	EWS-Fli block 52 (no result: TROY signal inh, TWEAK-Fn14 inh, LMP1 NFkB inh) | DNA binding inactive
CC(=O)NC1=C(Nc2ccc(N(C)C)cc2)C(=O)c2ccccc2C1=O	none
C[C@@H]1CN([C@@H](C)CO)C(=O)Cc2cc(NC(=O)C3CCCCC3)ccc2O[C@H]1CN(C)Cc1ccc(C(=O)Nc2ccccc2N)cc1	EWS-Fli block 52 (no result: TROY signal inh, PAX8 inh HTS, TWEAK-Fn14 inh, LMP1 NFkB inh) | DNA binding inactive
C[C@@H]1CN([C@H](C)CO)C(=O)c2cc(N(C)C)ccc2O[C@H]1CN(C)Cc1ccc(C(=O)Nc2ccccc2N)cc1	EWS-Fli block 65 (no result: TROY signal inh, TWEAK-Fn14 inh, LMP1 NFkB inh) | DNA binding inactive
CCCNC(=O)C[C@@H]1C[C@H]2c3cc(NC(=O)NC4CCCCC4)ccc3O[C@H]2[C@@H](CO)O1	none (no result: TROY signal inh, TWEAK-Fn14 inh, LMP1 NFkB inh)
CC(C)(C)c1ccc(Oc2ccc(NC(=O)c3ccccc3C(=O)O)cn2)cc1	EWS-Fli block 63 (no result: LMP1 NFkB inh) | DNA binding inactive
C[C@H](CO)N1C[C@H](C)[C@@H](CN(C)Cc2cccnc2)Oc2ncc(-c3ccccc3)cc2C1=O	none (no result: TROY signal inh, PAX8 inh HTS, TWEAK-Fn14 inh, LMP1 NFkB inh)
CCN1[C@@H]2c3ccc(-c4cncnc4)c(=O)n3C[C@@H]2[C@@H](CO)[C@@H]1C(=O)OC	none (no result: TROY signal inh, TWEAK-Fn14 inh, LMP1 NFkB inh)
C[C@@H]1CN([C@@H](C)CO)C(=O)c2cccc(NC(=O)c3nc4ccccc4s3)c2O[C@@H]1CN(C)C(=O)Nc1ccccc1	none (no result: TROY signal inh, TWEAK-Fn14 inh, LMP1 NFkB inh)
COc1cc2c(cc1OC)C(C)N(C(=O)c1nccnc1C(=O)O)CC2 (configuration not stated)	none
COc1cccc(OCC(O)CN2CCC(CN3C(=O)c4cccc5cccc(c45)C3=O)CC2)c1 (configuration not stated)	none
COc1ccc(/C=C2\SC(=O)N(CCCC(=O)Nc3cc(Cl)ccc3C(=O)O)C2=O)cc1	TROY signal inh 85, EWS-Fli block 85, TWEAK-Fn14 inh 104, LMP1 NFkB inh 74 | DNA binding inactive
C[C@@H]1CN([C@H](C)CO)C(=O)c2cc(NC(=O)Nc3ccc(F)cc3)ccc2O[C@H]1CN(C)S(C)(=O)=O	none (no result: TROY signal inh, TWEAK-Fn14 inh, LMP1 NFkB inh)
CN(Cc1ccc(Cl)cc1Cl)C(=O)c1cccc(S(=O)(=O)N2CCN(c3ccccc3)CC2)c1	none
CCCc1cn(CC[C@H]2CC[C@@H](NC(=O)C3CCCCC3)[C@@H](CO)O2)nn1	none (no result: TROY signal inh, TWEAK-Fn14 inh, LMP1 NFkB inh)
COC(=O)C[C@@H]1CC[C@@H]2[C@H](COc3ccc(NC(=O)c4ccc(C(F)(F)F)cc4)cc3C(=O)N2C)O1	EWS-Fli block 78 (no result: TROY signal inh, TWEAK-Fn14 inh, LMP1 NFkB inh) | DNA binding inactive
COC(=O)Cc1[nH]n(-c2nc3ccccc3s2)c(=O)c1C(C)=Nc1ccc(C)cc1	LGR2 antag 53.2, TROY signal inh 81.8, EWS-Fli block 77.4, TWEAK-Fn14 inh 91.2, LMP1 NFkB inh 81.6 | DNA binding inactive
